The sample as a whole holds a higher share of the strongest signals than the screen did.
What was measured:
Experiment in all cases: glycan array binding signal (z-score within array); higher = stronger binding
Conditions in all cases: glycan notation: IUPAC condensed, linker removed
[1] = target: Fuc(a1-2)Gal(b1-3)GalNAc(a1-3)[Fuc(a1-2)]Gal(b1-4)Glc
Procedure, shortened: (§1)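 Glycan array binding is given as a within-array Z-score, which can be read as non-binding when negative. The arrays, 3228 of them, came from the Consortium for Functional Glycomics database and were retained only where the protein sequence was available. Z-scores were averaged across arrays of the same protein sequence at different concentrations or buffers and across linkers.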

[2] = target: Fuc(a1-2)Gal(b1-4)[Fuc(a1-3)]GlcNAc(b1-3)Gal(b1-4)[Fuc(a1-3)]GlcNAc
Procedure, shortened: as §1

[3] = target: Fuc(a1-2)Gal(b1-4)[Fuc(a1-3)]GlcNAc(b1-3)[Neu5Ac(a2-6)Gal(b1-4)GlcNAc(b1-6)]Gal(b1-4)Glc
Procedure, shortened: as §1

[4] = target: Fuc(a1-2)[Gal(a1-3)]Gal(b1-4)GlcNAc(b1-6)GalNAc
Procedure, shortened: as §1

[5] = target: Fuc(a1-2)[GalNAc(a1-3)]Gal(b1-3)GalNAc(a1-3)[Fuc(a1-2)]Gal(b1-4)GlcNAc
Procedure, shortened: as §1

[6] = target: Fuc(a1-2)[GalNAc(a1-3)]Gal(b1-4)[Fuc(a1-3)]GlcNAc(b1-3)GalNAc
Procedure, shortened: as §1

[7] = target: Fuc(a1-3)[Gal(b1-4)]GlcNAc(b1-2)Man(a1-3)[Fuc(a1-3)[Gal(b1-4)]GlcNAc(b1-2)Man(a1-6)]Man(b1-4)GlcNAc(b1-4)[Fuc(a1-6)]GlcNAc
Procedure, shortened: as §1

Gal(a1-3)GalNAc = target: Gal(a1-3)GalNAc
Procedure, shortened: as §1

[8] = target: Gal(a1-3)[Gal(a1-4)]Gal(b1-4)GlcNAc
Procedure, shortened: as §1

Gal(a1-4)Gal(b1-4)Glc = target: Gal(a1-4)Gal(b1-4)Glc
Procedure, shortened: as §1

[9] = target: Gal(b1-3)GalNAc(b1-4)Gal(b1-4)Glc
Procedure, shortened: as §1

[10] = target: Gal(b1-3)GlcNAc(a1-3)Gal(b1-4)GlcNAc
Procedure, shortened: as §1

Gal(b1-4)Gal = target: Gal(b1-4)Gal
Procedure, shortened: as §1

[11] = target: Gal(b1-4)GalNAc(a1-3)[Fuc(a1-2)]Gal(b1-4)GlcNAc
Procedure, shortened: as §1

[12] = target: Gal(b1-4)GlcNAc(b1-3)Gal(b1-4)GlcNAc(b1-3)Gal(b1-4)GlcNAc(b1-2)Man(a1-3)[Gal(b1-4)GlcNAc(b1-3)Gal(b1-4)GlcNAc(b1-3)Gal(b1-4)GlcNAc(b1-2)Man(a1-6)]Man(b1-4)GlcNAc(b1-4)[Fuc(a1-6)]GlcNAc
Procedure, shortened: as §1

Gal(b1-6)Gal = target: Gal(b1-6)Gal
Procedure, shortened: as §1

Gal3S6S(b1-4)GlcNAc6S = target: Gal3S6S(b1-4)GlcNAc6S
Procedure, shortened: as §1

Gal6S(b1-4)Glc = target: Gal6S(b1-4)Glc
Procedure, shortened: as §1

[13] = target: GalNAc(b1-3)Gal(a1-4)Gal(b1-4)GlcNAc
Procedure, shortened: as §1

GalNAc(b1-4)GlcNAc = target: GalNAc(b1-4)GlcNAc
Procedure, shortened: as §1

GalNAc4S6S(b1-4)GlcNAc = target: GalNAc4S6S(b1-4)GlcNAc
Procedure, shortened: as §1

GalNAc6S(b1-4)GlcNAc = target: GalNAc6S(b1-4)GlcNAc
Procedure, shortened: as §1

GlcA(b1-3)Gal = target: GlcA(b1-3)Gal
Procedure, shortened: as §1

[14] = target: GlcNAc(a1-4)Gal(b1-3)GlcNAc
Procedure, shortened: as §1

[15] = target: GlcNAc(a1-4)Gal(b1-4)GlcNAc(b1-3)Gal(b1-4)Glc
Procedure, shortened: as §1

[16] = target: GlcNAc(b1-2)Gal(b1-3)GalNAc
Procedure, shortened: as §1

[17] = target: GlcNAc(b1-2)[GlcNAc(b1-4)]Man(a1-3)[GlcNAc(b1-4)][GlcNAc(b1-2)Man(a1-6)]Man(b1-4)GlcNAc(b1-4)GlcNAc
Procedure, shortened: as §1

[18] = target: GlcNAc(b1-3)Gal(b1-4)GlcNAc(b1-2)[GlcNAc(b1-3)Gal(b1-4)GlcNAc(b1-6)]Man(a1-6)[GlcNAc(b1-3)Gal(b1-4)GlcNAc(b1-2)Man(a1-3)]Man(b1-4)GlcNAc(b1-4)GlcNAc
Procedure, shortened: as §1

[19] = target: GlcNAc(b1-3)Gal(b1-4)GlcNAc(b1-3)Gal(b1-4)GlcNAc(b1-2)[GlcNAc(b1-3)Gal(b1-4)GlcNAc(b1-3)Gal(b1-4)GlcNAc(b1-6)]Man(a1-6)[GlcNAc(b1-3)Gal(b1-4)GlcNAc(b1-3)Gal(b1-4)GlcNAc(b1-2)Man(a1-3)]Man(b1-4)GlcNAc(b1-4)[Fuc(a1-6)]GlcNAc
Procedure, shortened: as §1

[20] = target: GlcNAc(b1-3)Gal(b1-4)GlcNAc(b1-3)Gal(b1-4)GlcNAc(b1-3)Gal(b1-4)GlcNAc(b1-3)Gal(b1-4)GlcNAc(b1-2)[GlcNAc(b1-3)Gal(b1-4)GlcNAc(b1-3)Gal(b1-4)GlcNAc(b1-3)Gal(b1-4)GlcNAc(b1-3)Gal(b1-4)GlcNAc(b1-6)]Man(a1-6)[GlcNAc(b1-3)Gal(b1-4)GlcNAc(b1-3)Gal(b1-4)GlcNAc(b1-3)Gal(b1-4)GlcNAc(b1-3)Gal(b1-4)GlcNAc(b1-2)Man(a1-3)]Man(b1-4)GlcNAc(b1-4)[Fuc(a1-6)]GlcNAc
Procedure, shortened: as §1

B1: AT5G17240(42) (Arabidopsis thaliana), Q6NQJ8 (protein)
chain: MDLEHQTMETFLRWAAEIGISDSIDSSRFRDSCLGHSLSVSDFPDAGGRGLGAARELKKGELVLKVPRKALMTTESIIAKDLKLSDAVNLHNSLSSTQILSVCLLYEMSKEKKSFWYPYLFHIPRDYDLLATFGNFEKQALQVEDAVWATEKATAKCQSEWKEAGSLMKELELKPKFRSFQAWLWASATISSRTLHVPWDSAGCLCPVGDLFNYDAPGDYSNTPQGPESANNVEEAGLVVETHSERLTDGGFEEDVNAYCLYARRNYQLGEQVLLCYGTYTNLELLEHYGFMLEENSNDKVFIPLETSLFSLASSWPKDSLYIHQDGKLSFALISTLRLWLIPQSQRDKSVMRLVYAGSQISVKNEILVMKWMSEKCGSVLRDLPTSVTEDTVLLHNIDKLQDPELRLEQKETEAFGSEVRAFLDANCLWDVTVLSGKPIEFSRKTSRMLSKWRWSVQWRLSYKRTLADCISYCNEKMNNLLGTQDRLRDL
In the case of B1, the “glycan array binding signal (z-score)” value [1] is reported as 0.123, the “glycan array binding signal (z-score)” value [2] is reported as 0.458 and the “glycan array binding signal (z-score)” value [3] is reported as -0.37. For the same binder, the “glycan array binding signal (z-score)” value [4] was -0.375, the “glycan array binding signal (z-score)” value [5] was -0.276 and the “glycan array binding signal (z-score)” value [6] was 6.64. The “glycan array binding signal (z-score)” value [7] was 0.044, the “glycan array binding signal (z-score)” value (Gal(a1-3)GalNAc) was 1.94 and the “glycan array binding signal (z-score)” value [8] was 8.82. For the same binder, the “glycan array binding signal (z-score)” value (Gal(a1-4)Gal(b1-4)Glc) was 4.63, the “glycan array binding signal (z-score)” value [9] was 1.23 and the “glycan array binding signal (z-score)” value [10] was -0.028. The “glycan array binding signal (z-score)” value (Gal(b1-4)Gal) was 0.335, the “glycan array binding signal (z-score)” value [11] was -0.444 and the “glycan array binding signal (z-score)” value [12] was -0.845. The “glycan array binding signal (z-score)” value (Gal(b1-6)Gal) was -0.362, the “glycan array binding signal (z-score)” value (Gal3S6S(b1-4)GlcNAc6S) was 1.61 and the “glycan array binding signal (z-score)” value (Gal6S(b1-4)Glc) was -0.21. The “glycan array binding signal (z-score)” value [13] was 3.08, the “glycan array binding signal (z-score)” value (GalNAc(b1-4)GlcNAc) was 8.25 and the “glycan array binding signal (z-score)” value (GalNAc4S6S(b1-4)GlcNAc) was 1.39. For the same binder, the “glycan array binding signal (z-score)” value (GalNAc6S(b1-4)GlcNAc) was -0.134, the “glycan array binding signal (z-score)” value (GlcA(b1-3)Gal) was -0.785 and the “glycan array binding signal (z-score)” value [14] was -0.54. The “glycan array binding signal (z-score)” value [15] was -0.607, the “glycan array binding signal (z-score)” value [16] was -0.394 and the “glycan array binding signal (z-score)” value [17] was -0.434. The “glycan array binding signal (z-score)” value [18] was 2.56, the “glycan array binding signal (z-score)” value [19] was 1.12 and the “glycan array binding signal (z-score)” value [20] was 1.33.
